Consider eight compounds from PubChem BioAssay.

Calls of active or inactive are those of the source.

For one experiment, the system named is Lefty1. Nature of the experiment: Lefty1 protein binding to printed compounds – biochemical, small-molecule microarray, 635/667 nm fluorescence, primary screen (AID 1139). To be noted: fluorescence 635/667, higher = more signal.
In experiment [1] the test system is wheat germ agglutinin (Triticum aestivum), Alexa647-labelled. Kind of experiment: Alexa647-WGA lectin binding to printed small molecules – biochemical, small-molecule microarray, 635/667 nm fluorescence, artefact control for SMM control-protein annotation, profiling panel (AID 1140).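 Also: score merges 667 nm feature emission with signal to noise over triplicate slides.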 To be noted: WGA-A647 binding, 635 nm fluorescence, higher = more signal.
Experiment [2] deals with Luciferin 4-monooxygenase (Photinus pyralis) (UniProt P08659). Nature of the experiment: inhibition of purified Photinus pyralis luciferase – biochemical, luminescence, purified enzyme, 2006 set, primary screen (AID 1141).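 Also: cell-free assay with purified firefly luciferase at 100 ng per well in PBS; test concentration not given here.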 The note with it: purified firefly luciferase, SteadyGlo luminescence, 30 min; higher = more signal, called active from +8 up or from −8 down.
Sequence of Luciferin 4-monooxygenase (Photinus pyralis) (P08659 whole entry, looked up): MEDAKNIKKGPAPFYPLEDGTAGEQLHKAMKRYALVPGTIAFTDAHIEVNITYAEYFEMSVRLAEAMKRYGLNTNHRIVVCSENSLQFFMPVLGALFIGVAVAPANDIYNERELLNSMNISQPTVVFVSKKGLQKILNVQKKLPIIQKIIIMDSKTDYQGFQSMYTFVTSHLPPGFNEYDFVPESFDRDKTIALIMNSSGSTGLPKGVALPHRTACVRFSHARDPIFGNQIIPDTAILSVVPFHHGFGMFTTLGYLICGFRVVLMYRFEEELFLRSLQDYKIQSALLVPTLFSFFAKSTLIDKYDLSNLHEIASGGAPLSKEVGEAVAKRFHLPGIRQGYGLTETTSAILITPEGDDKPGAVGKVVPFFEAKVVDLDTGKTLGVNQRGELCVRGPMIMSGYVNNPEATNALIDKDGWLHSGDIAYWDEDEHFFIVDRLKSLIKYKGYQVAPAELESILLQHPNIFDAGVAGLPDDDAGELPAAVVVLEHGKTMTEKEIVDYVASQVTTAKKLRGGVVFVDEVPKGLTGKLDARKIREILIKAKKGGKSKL
For experiment [3], the system named is Wnt5a (protein binding on small-molecule microarray). Nature of the experiment: small molecules binding Wnt5a protein – biophysical, small-molecule microarray, 635/667 nm fluorescence, primary screen (AID 1142).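 Also: fluorescence read at 667 nm with signal to noise per printed feature.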 To be noted: 635 nm fluorescence, higher = more signal.
Experiment [4] can be described thus: ATP-based viability of Huh7 replicon cells – cell-based, CellTiter-Glo luminescence, basal, 48 h, cytotoxicity control for HCV replication inhibitor project, primary screen (AID 1143).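 Also: Huh7 hepatoma cells carrying a hepatitis C replication reporter with no stimulus; test concentration not given here.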 The note with it: higher = more signal, called active from +8 up or from −8 down.
Experiment [5] is described as follows: basal CRE-LacZ reporter activity in PC12 – cell-based, unstimulated, primary screen (AID 1145). The note with it: no forskolin, luminescence, 4.5 h, higher = more signal, called active from +8 up or from −8 down.
The nature of experiment [6]: forskolin-driven CRE-LacZ activity in PC12 – cell-based, CRE-LacZ reporter, forskolin-stimulated, primary screen (AID 1146).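 Also: PC12 cells with 6xCRE LacZ reporter stimulated by forskolin 10 µM; beta-galactosidase reporter signal reflecting CREB driven transcription.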 The note with it: luminescence, 4.5 h, higher = more signal, called active from +8 up or from −8 down.
Experiment [7] has as its target Streptavidin (Streptomyces avidinii) (UniProt P22629). Kind of experiment: compounds binding control protein streptavidin – biophysical, small-molecule microarray, 635/667 nm fluorescence, artefact control for SMM compound annotation, primary screen (AID 1147).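 Also: signal reflects streptavidin binding to arrayed compounds as a control protein.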 The note with it: higher = more signal.
A short description of experiment [8]: probe aInhba binding on compound microarray – biochemical, small-molecule microarray, 635/667 nm fluorescence, primary screen (AID 1148).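 Also: score merges 667nm spot fluorescence with signal-to-noise for antibody binding to printed compounds.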 The note with it: higher = more signal.
Experiment [9] concerns the target Torsin-1A (Homo sapiens) (UniProt O14656). Kind of experiment: TOR1A wild-type binding on microarray – cell lysate, small-molecule microarray, lysate, 635/667 nm, primary screen (AID 1149). To be noted: COS7 hTOR1A-WT lysate, 635 nm fluorescence, higher = more signal.
Experiment [10] shares this target. Nature of the experiment: torsin A mutant lysate binding on microarrays – cell lysate, small-molecule microarray, COS7 lysate, 635/667 nm fluorescence, primary screen (AID 1150).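 Also: score pools 667 nm emission and signal to noise measuring lysate protein binding.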 To be noted: COS7 hTOR1A mutant lysate, 635 nm fluorescence, higher = more signal.
Experiment [11] deals with Sonic hedgehog protein (Shh). Nature of the experiment: Sonic hedgehog microarray binding compounds – biochemical, small-molecule microarray, 635/667 nm fluorescence, primary screen (AID 1151).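 Also: Shh protein binding to compounds spotted on small-molecule microarray slides; score combines spot fluorescence intensity with signal-to-noise across triplicate slides.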 The note with it: 635 nm fluorescence, higher = more signal.
Experiment [12] in a line: optical density shifts of acrAB sulA E. coli – strain DRC41, OD650, 48 h, E. coli filamentation inducer project, primary screen (AID 1152).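 Also: E. coli MC1000 strain DRC41 lacking acrAB efflux pump and sulA.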 The note with it: higher = more signal, called active from +8 up or from −8 down.
Experiment [13] is described as follows: probe aLefty1 binding on compound microarray – biochemical, small-molecule microarray, 635/667 nm fluorescence, primary screen (AID 1153).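 Also: score merges spot fluorescence with signal-to-noise ratio from the scanned slide images.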 To be noted: higher = more signal.
Experiment [14] can be described thus: plasmodial surface anion channel blockers, osmotic lysis – cell-based, P. falciparum Indochina, OD700, 1 h, primary screen (AID 1154). To be noted: P. falciparum Indochina infected RBC osmotic lysis, higher = more signal, called active from +8 up or from −8 down.
Experiment [15] is described as follows: plasmodial surface anion channel blockers, osmotic lysis – cell-based, P. falciparum Indochina, OD700, 2 h, primary screen (AID 1155).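 Also: lysis reports solute entry through the parasite surface anion channel PSAC.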 The note with it: P. falciparum Indochina infected erythrocytes, higher = more signal, called active from +8 up or from −8 down.
The nature of experiment [16]: changes in parasitized red cell lysis, either direction – P. falciparum Indochina, OD700, 3 h, PSAC antagonist project, primary screen (AID 1156). To be noted: P. falciparum-infected erythrocytes, osmotic lysis, higher = more signal, called active from +8 up or from −8 down.
Experiment [17] is described as follows: plasmodial surface anion channel blockers, osmotic lysis – cell-based, P. falciparum Indochina, OD700, 18 h, primary screen (AID 1157). To be noted: P. falciparum Indochina infected erythrocytes, osmotic lysis OD700, 18 h; higher = more signal, called active from +8 up or from −8 down.
Experiment [18] can be described thus: S6 kinase pathway phospho-S6 level changes – cell-based, A549, cytoblot, luminescence, serum-stimulated, primary screen (AID 1158).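 Also: serum-stimulated A549 lung adenocarcinoma cells; signal is phosphorylated S6 detected by cytoblot immunostaining with HRP secondary.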 The note with it: 5 h, higher = more signal.
Experiment [19] has as its target NADPH oxidase 2 (Homo sapiens) (UniProt P04839). Kind of experiment: compounds shifting NOX2 Amplex Red fluorescence – cell-based, HEK293-NOX2, PMA-stimulated, NOX inhibitor project, primary screen (AID 1159). Also: test concentration not given here. To be noted: 45 min, higher = more signal, called active from +8 up or from −8 down.

Sequence of Torsin-1A (Homo sapiens) (O14656 whole entry, looked up): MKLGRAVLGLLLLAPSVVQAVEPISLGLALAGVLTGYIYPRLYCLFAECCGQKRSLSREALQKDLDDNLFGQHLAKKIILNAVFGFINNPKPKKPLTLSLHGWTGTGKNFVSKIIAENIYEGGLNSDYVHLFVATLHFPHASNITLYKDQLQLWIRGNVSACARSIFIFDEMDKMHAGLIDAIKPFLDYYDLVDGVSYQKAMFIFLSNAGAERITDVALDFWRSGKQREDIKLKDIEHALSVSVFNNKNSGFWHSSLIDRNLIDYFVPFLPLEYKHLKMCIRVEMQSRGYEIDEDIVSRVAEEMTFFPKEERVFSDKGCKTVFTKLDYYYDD
Sequence of Streptavidin (Streptomyces avidinii) (P22629 whole entry, looked up): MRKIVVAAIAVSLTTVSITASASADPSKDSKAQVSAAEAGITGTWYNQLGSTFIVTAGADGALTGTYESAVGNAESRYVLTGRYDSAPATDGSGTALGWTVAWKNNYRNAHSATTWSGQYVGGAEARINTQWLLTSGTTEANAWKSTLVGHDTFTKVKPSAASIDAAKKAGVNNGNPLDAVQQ
Sequence of NADPH oxidase 2 (Homo sapiens) (P04839 whole entry, looked up): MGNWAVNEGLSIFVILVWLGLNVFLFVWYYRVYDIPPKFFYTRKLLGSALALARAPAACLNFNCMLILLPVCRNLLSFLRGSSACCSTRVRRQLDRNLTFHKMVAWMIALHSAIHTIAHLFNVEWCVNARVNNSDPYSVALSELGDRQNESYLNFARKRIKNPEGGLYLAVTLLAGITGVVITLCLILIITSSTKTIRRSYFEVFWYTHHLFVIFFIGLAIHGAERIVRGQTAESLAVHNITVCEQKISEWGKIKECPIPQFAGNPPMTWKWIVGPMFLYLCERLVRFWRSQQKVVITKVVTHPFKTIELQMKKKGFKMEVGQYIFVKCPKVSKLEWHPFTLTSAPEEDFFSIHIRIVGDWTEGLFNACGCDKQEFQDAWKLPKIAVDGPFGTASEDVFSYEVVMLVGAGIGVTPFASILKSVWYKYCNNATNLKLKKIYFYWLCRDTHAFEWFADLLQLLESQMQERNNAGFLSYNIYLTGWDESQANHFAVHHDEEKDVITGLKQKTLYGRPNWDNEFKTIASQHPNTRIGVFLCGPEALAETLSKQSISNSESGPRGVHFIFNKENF

Consider `COc1ccc([Si](C)(C)[C@@H]2[C@@H](CCn3cc(CCO)nn3)O[C@]3(C(=O)N(Cc4ccc(N5C(=O)c6cccc7cccc5c67)cc4)c4ccccc43)[C@H]2C)cc1`, for which the composite z-score in the experiment on Lefty1 was 0.518; in experiment [1] it was 1.2; in [3], 0.0378; in [7], 0.256; in experiment [8] it was -0.0529; in the experiment with Torsin-1A (Homo sapiens) [9], 0.815. Further, the composite z-score with Torsin-1A (Homo sapiens) [10] was found to be 0.609; in experiment [11] it was 0.907; in experiment [13] it was 0.457. Further, the z-score in experiment [2] is -0.685 (inactive); in [4] it was -7.93 (inactive); in experiment [5], 0.353 (inactive); in experiment [6], -1.65 (inactive); in [12], 1.93 (inactive); in experiment [14], 6 (inactive). Also, the z-score in [15] is 0.758 (inactive); in experiment [16], -1.06 (inactive); in [17], -1.22 (inactive); in [18], 2.29; in [19], 2.23 (inactive).

As to `C=CCN1C(=O)[C@]2(O[C@H](CCn3cc([C@H](O)c4ccccc4)nn3)[C@@H]([Si](C)(C)c3ccc(OC)cc3)[C@@H]2C)c2cc(N3CCOC3=O)ccc21`, the composite z-score in the experiment with Lefty1 is -0.351; in [1], 0.514; in experiment [3], -0.185; in experiment [7] it was -0.0082; in experiment [8], -0.224; with Torsin-1A (Homo sapiens) [9] it was 0.772. Moreover, the composite z-score is 0.76 with Torsin-1A (Homo sapiens) [10], -0.429 in [11] and -0.417 in experiment [13]. The z-score in experiment [2] is -0.678 (inactive); in experiment [4], -5.33 (inactive); in experiment [5], 2.8 (inactive); in [6], -2.35 (inactive); in experiment [12], 1.46 (inactive); in experiment [14], 4.38 (inactive). For the same compound, the z-score was -0.527 (inactive) in [15]; 1.03 (inactive) in experiment [16]; -1.58 (inactive) in experiment [17]; 0.348 in [18]; -0.122 (inactive) in experiment [19].

`CC(C)CNC(=O)[C@@H]1c2ccccc2C(=O)N(Cc2ccc(OC(F)(F)F)cc2)[C@H]1c1ccc(CO)cc1`: the composite z-score is 1.52 with Lefty1; 0.75 in experiment [1]; 0.314 in experiment [3]; 0.941 in experiment [7]; 0.25 in experiment [8]; 0.864 in the experiment with Torsin-1A (Homo sapiens) [9]. Moreover, the composite z-score in the experiment with Torsin-1A (Homo sapiens) [10] was determined as 0.72; in [11] it was 2.02; in [13] it was 0.315. Besides, the z-score in experiment [2] is -1.25 (inactive); in [4] it was -2.27 (inactive); in experiment [5] it was -0.646 (inactive); in experiment [6], -1.28 (inactive); in experiment [12], 3.99 (inactive); in [14], 2.06 (inactive). The z-score in experiment [15] was -0.18 (inactive); in experiment [16] it was 0.209 (inactive); in experiment [17], -0.657 (inactive); in [18], 1.69; in experiment [19], -1.43 (inactive).

In the case of `C=C(COC)/C(=C/C[C@H](OC(C)=O)c1ccc(CO)o1)c1cnc2ccccc2c1`, the composite z-score worked out at 1.58 in the experiment with Lefty1; 1.35 in [1]; 0.251 in experiment [3]; 1.45 in experiment [7]; 0.0173 in experiment [8]; 1.21 with Torsin-1A (Homo sapiens) [9]. Also, the composite z-score is 1.42 with Torsin-1A (Homo sapiens) [10], 2.15 in experiment [11] and -0.145 in [13]. For the same compound, the z-score in experiment [2] is -2.1 (inactive); in experiment [4], -0.461 (inactive); in experiment [5], 0.844 (inactive); in [6] it was -1.08 (inactive); in experiment [12], 1.23 (inactive); in [14], 3.78 (inactive). In addition, the z-score in experiment [15] is -1.35 (inactive); in experiment [16], -0.148 (inactive); in experiment [17] it was -2.05 (inactive); in [18], -0.198; in [19], 2.33 (inactive).

With `O=C(O)[C@H]1C[C@H]2C(=O)NCC(=O)N2[C@H]1c1cccc(OCCO)c1`, the composite z-score in the experiment with Lefty1 was -0.13; in [1], 0.655; in experiment [3], 0.0144; in experiment [7] it was 0.42; in experiment [8] it was 0.263; in the experiment with Torsin-1A (Homo sapiens) [9] it was 0.836. The composite z-score with Torsin-1A (Homo sapiens) [10] was found to be 0.654; in experiment [11], 0.821; in [13], 1.24. In addition, the z-score is -1.6 (inactive) in [2]; -0.812 (inactive) in [4]; 0.285 (inactive) in experiment [5]; -0.736 (inactive) in experiment [6]; 2.08 (inactive) in experiment [12]; 9.23 (active) in experiment [14]. In addition, the z-score is 1.29 (inactive) in experiment [15]; -1.73 (inactive) in [16]; 0.818 (inactive) in [17]; 0.617 in experiment [18]; 1.81 (inactive) in experiment [19].

Regarding `CC(=O)NCCCC[C@@H]1NC(=O)[C@@H]2C[C@H](C(=O)O)[C@H](c3cccc(OCCO)c3)N2C1=O`, the composite z-score in the experiment on Lefty1 is 1.42; in experiment [1], 0.795; in experiment [3], 0.45; in experiment [7] it was 0.397; in experiment [8], -0.0403; with Torsin-1A (Homo sapiens) [9], 0.911. The figures for the composite z-score (with Torsin-1A (Homo sapiens) [10]; in experiment [11]; in experiment [13]) were 0.903, 2.12 and -0.138, respectively. For the same compound, the z-score is -1.16 (inactive) in experiment [2]; -0.533 (inactive) in [4]; 0.151 (inactive) in experiment [5]; -0.741 (inactive) in [6]; 0.733 (inactive) in [12]; 0.495 (inactive) in experiment [14]. In addition, the z-score in experiment [15] is 0.373 (inactive); in [16] it was -1.49 (inactive); in experiment [17], 0.0814 (inactive); in experiment [18] it was 0.264; in [19], -1.16 (inactive).

Turning to `CC(C)CCC[C@@H](C)[C@H]1CC[C@@]2(C)C3=C(CC[C@]12C)[C@@]1(C)CC[C@H](OC(=O)CCl)C(C)(C)C1CC3` (stereo not given in full), the composite z-score is 0.327 with Lefty1; 0.274 in [1]; 0.109 in experiment [3]; 0.0285 in experiment [7]; -0.251 in experiment [8]; 0.662 with Torsin-1A (Homo sapiens) [9]. For the same compound, the results for the composite z-score (with Torsin-1A (Homo sapiens) [10]; in experiment [11]; in experiment [13]) were 0.358, 0.588 and -0.194, respectively. For the same compound, the z-score in experiment [2] is -1.28 (inactive); in experiment [4], -0.186 (inactive); in [5] it was 1.3 (inactive); in experiment [6], -0.731 (inactive); in experiment [12] it was 3.33 (inactive); in [14], -0.0025 (inactive). The z-score in experiment [15] is -0.116 (inactive); in experiment [16], -0.417 (inactive); in experiment [17], 0.01 (inactive); in [18], 0.413; in experiment [19], -0.776 (inactive).

For the compound `C=C(COC)C(=O)CC[C@@H](OC(=O)c1ccccc1-c1ccccc1C(=O)O)c1cccc(OCCO)c1`, the composite z-score with Lefty1 was 0.299; in experiment [1], -0.478; in experiment [3], 0.0174; in experiment [7], -0.52; in experiment [8], -0.128; with Torsin-1A (Homo sapiens) [9] it was 0.785. Besides, the composite z-score is 0.455 with Torsin-1A (Homo sapiens) [10], 0.404 in experiment [11] and -0.144 in [13]. For the same compound, the z-score was -3.64 (inactive) in experiment [2]; 0.483 (inactive) in experiment [4]; 2.37 (inactive) in experiment [5]; 0.0416 (inactive) in experiment [6]; 0.908 (inactive) in experiment [12]; 8.07 (active) in experiment [14]. Besides, the z-score in experiment [15] is 1.28 (inactive); in experiment [16] it was 1.28 (inactive); in experiment [17], 0.236 (inactive); in experiment [18] it was -0.178; in experiment [19], 3.24 (inactive).
